Experimental data taken from the supplement of paper PMC8728848.
The entries come from a sample that favours the strongest signals as a whole.

How the values were obtained:
Assay in all cases: glycan array binding signal (z-score within array); higher = stronger binding
Details in all cases: glycan notation: IUPAC condensed, linker removed
Gal3S6S(b1-4)GlcNAc6S = molecular target: Gal3S6S(b1-4)GlcNAc6S
Procedure, shortened: (§1)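 The Consortium for Functional Glycomics database supplied 3228 glycan arrays, of which those lacking an available protein sequence were dropped. The binding signal, a within-array Z-score, was averaged across arrays of the same protein sequence and across linkers. Negative scores can be read as non-binding.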

Gal6S(b1-4)Glc6S = molecular target: Gal6S(b1-4)Glc6S
Procedure, shortened: as §1

GlcA(b1-3)GlcNAc = molecular target: GlcA(b1-3)GlcNAc
Procedure, shortened: as §1

[1] = molecular target: GlcNAc(a1-3)Gal(b1-4)GlcNAc
Procedure, shortened: as §1

[2] = molecular target: GlcNAc(a1-4)Gal(b1-4)GalNAc
Procedure, shortened: as §1

[3] = molecular target: GlcNAc(b1-2)[GlcNAc(b1-4)]Man(a1-3)[GlcNAc(b1-4)][GlcNAc(b1-2)[GlcNAc(b1-6)]Man(a1-6)]Man(b1-4)GlcNAc(b1-4)[Fuc(a1-6)]GlcNAc
Procedure, shortened: as §1

[4] = molecular target: GlcNAc(b1-3)Gal(b1-4)GlcNAc
Procedure, shortened: as §1

[5] = molecular target: GlcNAc(b1-3)Gal(b1-4)GlcNAc(b1-3)Gal(b1-4)GlcNAc(b1-3)Gal(b1-4)GlcNAc(b1-3)Gal(b1-4)GlcNAc(b1-2)[GlcNAc(b1-3)Gal(b1-4)GlcNAc(b1-3)Gal(b1-4)GlcNAc(b1-3)Gal(b1-4)GlcNAc(b1-3)Gal(b1-4)GlcNAc(b1-6)]Man(a1-6)[GlcNAc(b1-3)Gal(b1-4)GlcNAc(b1-3)Gal(b1-4)GlcNAc(b1-3)Gal(b1-4)GlcNAc(b1-3)Gal(b1-4)GlcNAc(b1-2)Man(a1-3)]Man(b1-4)GlcNAc(b1-4)[Fuc(a1-6)]GlcNAc
Procedure, shortened: as §1

GlcNAc(b1-3)Man = molecular target: GlcNAc(b1-3)Man
Procedure, shortened: as §1

GlcNAc(b1-4)GlcNAc = molecular target: GlcNAc(b1-4)GlcNAc
Procedure, shortened: as §1

GlcNAc(b1-6)GalNAc = molecular target: GlcNAc(b1-6)GalNAc
Procedure, shortened: as §1

[6] = molecular target: Man(a1-2)Man(a1-2)Man(a1-3)Man
Procedure, shortened: as §1

[7] = molecular target: Neu5Ac(a2-3)Gal(b1-3)GalNAc(b1-4)[Neu5Ac(a2-3)]Gal(b1-4)Glc
Procedure, shortened: as §1

Neu5Ac(a2-3)Gal(b1-4)Glc = molecular target: Neu5Ac(a2-3)Gal(b1-4)Glc
Procedure, shortened: as §1

[8] = molecular target: Neu5Ac(a2-3)Gal(b1-4)GlcNAc(b1-3)Gal(b1-4)GlcNAc(b1-3)[Neu5Ac(a2-3)Gal(b1-4)GlcNAc(b1-3)Gal(b1-4)GlcNAc(b1-6)]GalNAc
Procedure, shortened: as §1

[9] = molecular target: Neu5Ac(a2-3)[Neu5Ac(a2-6)]GalNAc
Procedure, shortened: as §1

Neu5Ac(a2-6)Gal = molecular target: Neu5Ac(a2-6)Gal
Procedure, shortened: as §1

[10] = molecular target: Neu5Ac(a2-6)Gal(b1-4)GlcNAc(b1-2)Man(a1-3)[Neu5Ac(a2-6)Gal(b1-4)GlcNAc(b1-2)Man(a1-6)]Man(b1-4)GlcNAc(b1-4)GlcNAc
Procedure, shortened: as §1

[11] = molecular target: Neu5Ac(a2-6)Gal(b1-4)GlcNAc(b1-3)Gal(b1-4)GlcNAc(b1-3)[Neu5Ac(a2-6)Gal(b1-4)GlcNAc(b1-3)Gal(b1-4)GlcNAc(b1-6)]GalNAc
Procedure, shortened: as §1

[12] = molecular target: Neu5Ac(a2-6)Gal(b1-4)GlcNAc(b1-6)[Gal(b1-3)GlcNAc(b1-3)]Gal(b1-4)Glc
Procedure, shortened: as §1

[13] = molecular target: Neu5Ac(a2-6)Gal(b1-4)GlcNAc6S
Procedure, shortened: as §1

Neu5Ac(a2-8)Neu5Ac = molecular target: Neu5Ac(a2-8)Neu5Ac
Procedure, shortened: as §1

[14] = molecular target: Neu5Ac(a2-8)Neu5Ac(a2-3)Gal(b1-3)GalNAc(b1-4)[Neu5Ac(a2-3)]Gal(b1-4)Glc
Procedure, shortened: as §1

Neu5Gc(a2-3)Gal(b1-4)Glc = molecular target: Neu5Gc(a2-3)Gal(b1-4)Glc
Procedure, shortened: as §1

[15] = molecular target: Neu5Gc(a2-3)Gal(b1-4)GlcNAc
Procedure, shortened: as §1

[16] = molecular target: Neu5Gc(a2-6)Gal(b1-4)GlcNAc
Procedure, shortened: as §1

B1: PNGase F (Flavobacterium meningosepticum) (protein)
chain: GIPAPADNTVNIKTFDKVKNAFGDGLSQSAEGTFTFPADVTAVKTIKMFIKNECPNKTCDEWDRYANVYVKNKTTGEWYEIGRFITPYWVGTEKLPRGLEIDVTDFKSLLSGNTELKIYTETWLAKGREYSVDFDIVYGTPDYKYSAVVPVVQYNKSSIDGVPYGKAHTLALKKNIQLPTNTEKAYLRTTISGWGHAKPYDAGSRGCAEWCFRTHTIAINNSNTFQHQLGALGCSANPINNQSPGNWTPDRAGWCPGMAVPTRIDVLNNSLIGSTFSYEYKFQNWTNNGTNGDAFYAISSFVIAKSNTPISAPVVTNLDPHHHHHH
glycan array binding signal (z-score) (Gal3S6S(b1-4)GlcNAc6S): -0.035 | glycan array binding signal (z-score) (Gal6S(b1-4)Glc6S): -0.41 | glycan array binding signal (z-score) (GlcA(b1-3)GlcNAc): -0.118 | glycan array binding signal (z-score) [1]: -0.344 | glycan array binding signal (z-score) [2]: 1.26 | glycan array binding signal (z-score) [3]: -0.395 | glycan array binding signal (z-score) [4]: -0.264 | glycan array binding signal (z-score) [5]: -0.3 | glycan array binding signal (z-score) (GlcNAc(b1-3)Man): 3.03 | glycan array binding signal (z-score) (GlcNAc(b1-4)GlcNAc): 10.4 | glycan array binding signal (z-score) (GlcNAc(b1-6)GalNAc): -0.018 | glycan array binding signal (z-score) [6]: 1.49 | glycan array binding signal (z-score) [7]: -0.289 | glycan array binding signal (z-score) (Neu5Ac(a2-3)Gal(b1-4)Glc): 2.16 | glycan array binding signal (z-score) [8]: -0.043 | glycan array binding signal (z-score) [9]: 0.36 | glycan array binding signal (z-score) (Neu5Ac(a2-6)Gal): -0.129 | glycan array binding signal (z-score) [10]: -0.391 | glycan array binding signal (z-score) [11]: -0.278 | glycan array binding signal (z-score) [12]: -0.207 | glycan array binding signal (z-score) [13]: -0.286 | glycan array binding signal (z-score) (Neu5Ac(a2-8)Neu5Ac): -0.021 | glycan array binding signal (z-score) [14]: -0.328 | glycan array binding signal (z-score) (Neu5Gc(a2-3)Gal(b1-4)Glc): 0.187 | glycan array binding signal (z-score) [15]: 2.36 | glycan array binding signal (z-score) [16]: -0.046
